Assay outcomes as filed in PubChem BioAssay.
GC-A act: GC-A (human) enzyme activation; P16066; HEK293 GC-A cells, cGMP TR-FRET, EC30 ANP; 0% at EC30 ANP, 100% saturating ANP; activation, % at 10 µM; 370,000 compounds, 0.14% hits; in the data active = activation above about 40%
Myeloid diff 2: compounds promoting myeloid differentiation; ER-HoxA9 myeloid progenitors, lysozyme-GFP differentiation, flow cytometry; 360,000 compounds, 1% hits; calls only at 10 µM; AID 624256;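 active = normalized GFP-positive differentiation at or above the plate's own cutoff, the solvent-only control mean plus 3 SD; inconclusive = no clear call, values can overlap the other calls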;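 also: cells exposed to compound for four days before flow analysis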
NPR2 activator: GC-B (human) receptor activation. P20594. 370,000 compounds, 0.11% hits. HEK293-GC-B cells, CNP EC30, cGMP TR-FRET; 0% at EC30 CNP, 100% saturating CNP. AID 1920062. activation, % at 10 µM;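 active = activation at 10 µM reaching about 35% in either raw or pattern-adjusted values, limit read from the data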
Target sequence (P20594 whole entry, looked up): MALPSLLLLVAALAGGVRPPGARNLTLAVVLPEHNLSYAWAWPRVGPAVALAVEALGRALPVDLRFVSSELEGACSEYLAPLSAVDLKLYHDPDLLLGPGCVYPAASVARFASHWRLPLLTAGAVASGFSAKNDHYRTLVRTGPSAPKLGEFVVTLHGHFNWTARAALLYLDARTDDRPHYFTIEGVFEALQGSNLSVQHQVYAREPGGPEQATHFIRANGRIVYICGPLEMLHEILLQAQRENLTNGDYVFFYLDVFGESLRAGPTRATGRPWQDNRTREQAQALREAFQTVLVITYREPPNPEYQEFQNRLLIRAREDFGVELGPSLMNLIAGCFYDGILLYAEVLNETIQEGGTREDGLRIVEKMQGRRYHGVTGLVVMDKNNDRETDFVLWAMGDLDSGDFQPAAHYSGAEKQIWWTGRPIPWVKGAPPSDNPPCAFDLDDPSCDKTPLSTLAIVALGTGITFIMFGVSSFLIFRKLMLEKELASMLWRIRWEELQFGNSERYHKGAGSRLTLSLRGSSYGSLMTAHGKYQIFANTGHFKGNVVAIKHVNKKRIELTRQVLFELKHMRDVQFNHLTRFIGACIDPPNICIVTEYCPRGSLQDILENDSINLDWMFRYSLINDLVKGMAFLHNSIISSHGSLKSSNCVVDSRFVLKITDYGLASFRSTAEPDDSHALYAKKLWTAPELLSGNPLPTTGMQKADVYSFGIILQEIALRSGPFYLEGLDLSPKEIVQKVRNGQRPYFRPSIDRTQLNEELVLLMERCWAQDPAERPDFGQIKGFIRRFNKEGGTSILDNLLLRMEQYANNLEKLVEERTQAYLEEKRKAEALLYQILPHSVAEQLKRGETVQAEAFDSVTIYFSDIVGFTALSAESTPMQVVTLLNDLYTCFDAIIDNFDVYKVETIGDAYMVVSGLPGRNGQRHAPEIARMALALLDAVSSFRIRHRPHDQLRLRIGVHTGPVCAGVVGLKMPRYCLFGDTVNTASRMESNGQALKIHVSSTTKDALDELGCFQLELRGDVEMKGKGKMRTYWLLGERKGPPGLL
Granule exo inh: lytic granule exocytosis inhibition. inhibition, % at 10 µM. 360,000 compounds, 0.66% hits. AID 651702. TALL-104 LAMP-1 surface exposure, flow cytometry; cells stimulated with thapsigargin and PMA;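 active = inhibition above about 55%, limit read from the data; inconclusive = no clear call, values can overlap the other calls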
Numbers without * were called inactive; i = inactive; ? = inconclusive; / = no result shown; + = active, no number. Compounds with a hit are over-represented: about 1.8% of the library has one in this group of screens.

SMILES	GC-A act	Myeloid diff 2	NPR2 activator	Granule exo inh
CN(C)CCCN(C(=O)c1cc2cc([N+](=O)[O-])ccc2s1)c1nc2cc3c(cc2s1)OCCO3	3	/	2	76*
O=Cc1cc(N=Nc2ccccc2Cl)ccc1O	15	i	-4	62*
Cn1c(=O)[nH]c(=O)c2c1nc(NC1CCCC1)n2Cc1ccccc1	44*	i	32	0
COc1ccc(C(=O)N2CCCC(c3cc(C(=O)NCc4ccc(F)cc4)no3)C2)cc1 (stereo not given)	-4	i	-2	-6
CC(=O)Nc1ccc(NC2=Nc3ccccc3N3C2=Nc2c(c(C)nn2-c2ccccc2)C3c2ccccc2)cc1 (stereo not given)	-6	i	-8	58*
CCCS(=O)(=O)c1c(S(=O)(=O)CCC)c2ccc(C(N)=O)cn2c1C(=O)c1ccc(OC)cc1	39	i	56*	-2
COc1cc(N2C(=O)C=CC2=O)ccc1N1C(=O)C=CC1=O	21	i	25	82*
CCc1nc2sc(C#N)c(N)c2c2c1CCCC2	7	i	9	2
Cn1c(=O)c2c(nc(NCC3CCCO3)n2C)n(C)c1=O (stereo not given)	11	i	0	-2
C#CCNC(=O)C[C@@H]1C[C@@]2(C(=O)OC)CCCCC=C2N(CCC2=CCCCC2)C1=O	-2	i	3	-4
CCc1nc2c(OCc3ccc(Cl)cc3Cl)cccn2c1N(C=O)Cc1ccc(OC)cc1	-4	i	3	-5
O=C1/C(=C/Nc2cccc([N+](=O)[O-])c2)CCc2ccccc21	6	i	-2	89*
C=CCCC(=O)N1C[C@H]2CON(C)[C@H]2C[C@H]1c1ccc(N2CCCCC2)cc1	0	i	0	4
Cc1cccc(-c2noc(CNC(=O)c3ccoc3C)n2)c1	-1	+	1	1
CCN1CC=C2C(C#N)=C(N)C(C#N)(C#N)C(c3cc(Cl)ccc3Cl)C2C1 (stereo not given)	-12	+	-3	-1
CC(=O)Nc1cc(-c2ccsc2)cn2c(-c3ccc(F)cc3)cnc12	-2	i	3	0
COc1ccc(/C=C/C(Cc2cccc(C(C)=O)c2)c2ccc(C)cc2)cc1 (stereo not given)	-3	/	3	/
COc1ccccc1OCC(=O)Nc1sc2c(c1C(=O)NCC1CCCO1)CCC2 (stereo not given)	7	+	4	1
O=C1C=CC2(O[C@H](c3ccccc3)[C@@H](c3ccccc3)O2)[C@H](Sc2ccccc2O)C1	-21	+	-9	102*
Cc1ccccc1CSc1ccc2nnc(-c3ccccn3)n2n1	2	+	-3	0
CCNC(=S)N1CCC(C(=O)c2ccc(F)cc2)CC1	1	i	8	-6
O=C(CCCC1=NS(=O)(=O)c2ccccc2N1)N1CCN(c2ccccc2Cl)CC1	-5	/	-7	/
COc1cccc(N(CC(=O)NC2CCCC2)C(=O)CCC(=O)Nc2cc(C)on2)c1	0	+	-2	-4
COc1ccc(NC(=O)NC2CCN(S(=O)(=O)c3ccc(F)cc3)CC2)cc1OC	1	/	-3	/
Cn1cnc(S(=O)(=O)N2CCCC(c3cc(C(=O)Nc4ccc(F)c(Cl)c4)no3)C2)c1 (stereo not given)	8	i	4	2
SMILES	GC-A act	Myeloid diff 2	NPR2 activator	Granule exo inh
NS(=O)(=O)c1ccc(NC(=O)COC(=O)c2cccc(S(=O)(=O)N3CCCC3)c2)cc1	2	i	-2	-4
COc1cc(Cl)ccc1OCc1cc(C(=O)N2CCCCCCC2)no1	0	i	-4	-4
CC(C)(C)Nc1nc2nonc2nc1NC(C)(C)C	/	+	/	2
O=[N+]([O-])c1cccnc1Nc1ccc(Cl)cc1	-2	i	3	5
CCCCN1CCN(C(=O)C2CCCN(C(=O)c3ccc4c(c3)NC(=O)CS4)C2)CC1 (stereo not given)	6	/	4	/
Cc1ccc(N=Nc2ccc(O)c(P(=O)(c3ccccc3)c3ccccc3)c2)cc1	50*	i	-4	10
COc1cccc2c1C(=O)C=C(C)C2=O	4	?	1	64*
COc1cc2[nH]c(=S)nc(NCc3ccccn3)c2cc1OC	10	+	1	-4
O=C(N/N=C/c1c[nH]c2ccccc12)c1sc2ccccc2c1Cl	0	i	0	2
CCCc1cc(=O)oc2cc(C)cc(OCC(=O)N3C[C@H]4C[C@@H](C3)c3cccc(=O)n3C4)c12	3	i	-1	-2
Cc1cc(C)cc(OCc2ccc(C(=O)NN)o2)c1	0	+	1	-2
COC(=O)c1cn(C(=O)c2ccc(C)cc2)c2ccccc12	-5	i	-9	-1
O=C(OCc1cn(Cc2cc(F)ccc2F)nn1)N1CCOCC1	2	/	1	/
Cc1nn(C)c(C)c1N1C(=O)c2cccc3c(Br)ccc(c23)C1=O	-31	+	-22	0
COc1ccc(N2CCN(C(=O)c3ccc(Cl)c(S(=O)(=O)N4CCCC4)c3)CC2)cc1	0	i	4	0
CCCCCSc1nc2c(c(=O)[nH]c(=O)n2C)n1C	5	+	5	1
CCC1CCCCN1Cc1ccc(OC)c(OC)c1 (stereo not given)	4	i	-1	1
CCCCn1nc2cc(C(=O)NCCc3cccs3)ccc2c1OCC	3	i	-1	0
Cc1cccc2cc3c(N)c(C(=O)Nc4ccc(N5CCOCC5)cc4)sc3nc12	1	i	-2	10
Cc1cc(Nc2cccc(Cl)c2Cl)n2ncnc2n1	-1	i	39*	1
COc1ccc(Nc2ccccc2N)cc1	-3	+	-11	2
CCc1ccccc1-c1cc(C(=O)OC)c2n(c1=O)CCC2	1	/	0	/
CC1(C)Cc2c(sc3c2c(=N)n(Cc2ccco2)c(=O)n3Cc2ccc(Cl)cc2)CO1	24	i	35*	-2
Cn1c(=O)n(Cc2ccccc2)c(=O)c2c1nc(NCC1CCCO1)n2Cc1ccccc1 (stereo not given)	49*	i	57*	0
Cc1ccsc1/C=C/C1=Cc2c(sc(NC(=O)CSc3n[nH]c(N)n3)c2C#N)C(C)(C)C1	-16	i	-5	101*
O[C@@H]1[C@@H](O)[C@H](n2c3ccc(Cl)cc3c3ccc4c5cc(Cl)ccc5[nH]c4c32)OC[C@H]1O	-3	/	-7	/
Cc1c(C)n(Cc2ccc(-c3ccccc3C(=O)O)cc2)c2ccc(C(=O)N[C@@H](C)c3ccc([N+](=O)[O-])cc3)cc12	-13	/	3	/
COc1cccc(/C=N/NC(=S)Nc2cccnc2)c1	-3	i	-1	-2
